“And” between values parts separate entries of the source, which are not always exact repeats. Identical values can stand only once. The whole screen tested about 5,500 compounds, of which about 2,000 (36%) were called active. Roughly 18% stayed inconclusive and do not appear here. Rule as the data show it: active = normalized growth mostly below about 0.91 (no sharp cut-off); inconclusive = no clear call, values can overlap the other calls; inactive = mostly above about 0.92. The list shows a part of the results.
Test: chemical genetic growth profiling, strain panel (AID 1159580);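 also: tested at 20 µM; growth read once vehicle control cultures reached saturation at 30 °C; 1 = growth at the plate median or of vehicle wells; lower values mean less growth of the strain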
Settings: S. cerevisiae deletion strains, growth OD

Measured: normalized growth

NC[C@H](O)c1ccc(O)c(O)c1
inactive: locus YAL013W, strain DEP1, active compounds read low 1.01 | locus YAL021C, strain ccr4, active compounds read low 0.984 | locus YAL026C, strain drs2, active compounds read low 0.99 | locus YAL030W, strain snc1, active compounds read low 1.01 | locus YBL061C, strain skt5, active compounds read low 1.01 | locus YBR009C, strain hhf1, active compounds read low 1.01 | locus YBR021W, strain FUR4, active compounds read low 1.01 | locus YBR023C, strain chs3, active compounds read low 1.02 | locus YBR171W, strain sec66, active compounds read low 0.996 | locus YBR229C, strain ROT2, active compounds read low 1.01 | locus YBR231C, strain swc5, active compounds read low 0.984 | locus YBR279W, strain paf1, active compounds read low 1.02 | locus YCL011C, strain gbp2, active compounds read low 0.999 | locus YCL016C, strain dcc1, active compounds read low 1.02 | locus YCL029C, strain bik1, active compounds read low 1.01 | locus YCL061C, strain MRC1, active compounds read low 1.01 | locus YCL069W, strain vba3, active compounds read low 0.991 | locus YCR088W, strain abp1, active compounds read low 1.01 | locus YDL005C, strain med2, active compounds read low 1 | locus YDL035C, strain GPR1, active compounds read low 1.01 | locus YDL040C, strain nat1, active compounds read low 1.01 | locus YDL074C, strain BRE1, active compounds read low 0.986 | locus YDL101C, strain DUN1, active compounds read low 1.01 | locus YDL134C, strain PPH21, active compounds read low 1.02 | locus YDL185W, strain tfp1, active compounds read low 1.01 | locus YDL192W, strain arf1, active compounds read low 1.01 | locus YDR001C, strain nth1, active compounds read low 1 | locus YDR069C, strain doa4, active compounds read low 0.981 | locus YDR101C, strain arx1, active compounds read low 1 | locus YDR137W, strain rgp1, active compounds read low 1.06 | locus YDR150W, strain NUM1, active compounds read low 1 | locus YDR159W, strain sac3, active compounds read low 1.01 | locus YDR162C, strain NBP2, active compounds read low 1 | locus YDR195W, strain ref2 1.01 | locus YDR297W, strain sur2, active compounds read low 1.01 | locus YDR318W, strain mcm21, active compounds read low 1.03 | locus YDR334W, strain swr1, active compounds read low 0.984 | locus YDR335W, strain msn5, active compounds read low 0.999 | locus YDR388W, active compounds read low 1.02 | locus YDR392W, strain spt3, active compounds read low 0.987 | locus YDR502C, strain sam2, active compounds read low 1.02 | locus YEL003W, strain gim4, active compounds read low 0.986 | locus YEL037C, strain rad23, active compounds read low 0.986 | locus YEL061C, strain CIN8 (second series), active compounds read low 0.985 | locus YEL061C, strain CIN8, active compounds read low 1.01 | locus YER015W, strain faa2, active compounds read low 0.99 | locus YER016W, strain bim1, active compounds read low 1 | locus YER110C, active compounds read low 1.02 | locus YER111C, strain swi4, active compounds read low 0.98 | locus YER155C, strain BEM2 (second series), active compounds read low 1 | locus YER155C, strain BEM2, active compounds read low 1.02 | locus YER167W, strain BCK2, active compounds read low 1.02 | locus YFR010W, strain ubp6, active compounds read low 0.953 | locus YGL078C, strain dbp3, active compounds read low 1.01 | locus YGL086W, strain mad1, active compounds read low 0.991 | locus YGL167C, strain pmr1, active compounds read low 1 | locus YGL173C, strain kem1, active compounds read low 0.999 | locus YGL227W, strain vid30, active compounds read low 1 | locus YGL240W, strain doc1, active compounds read low 1.03 | locus YGL248W, strain PDE1, active compounds read low 1.01 | locus YGL253W, strain hxk2, active compounds read low 0.994 | locus YGR135W, strain pre9, active compounds read low 0.998 | locus YGR252W, strain gcn5, active compounds read low 0.958 | locus YHR013C, strain ard1, active compounds read low 1 | locus YHR027C, strain rpn1, active compounds read low 1 | locus YHR030C, strain SLT2, active compounds read low 1.01 and 0.962 | locus YHR079C, strain IRE1 (second series), active compounds read low 1.02 | locus YHR079C, strain IRE1, active compounds read low 0.953 | locus YHR094C, strain hxt1, active compounds read low 1.03 | locus YHR129C, strain ARP1, active compounds read low 0.999 | locus YHR142W, strain chs7, active compounds read low 0.978 | locus YHR200W, strain rpn10, active compounds read low 1.02 | locus YIL066C, strain RNR3, active compounds read low 1.01 | locus YIL073C, strain SPO22, active compounds read low 1.03 | locus YIL125W, strain kgd1, active compounds read low 1.01 | locus YIR030C, strain dcg1, active compounds read low 1.02 | locus YJL092W, strain hpr5, active compounds read low 1 | locus YJL095W, strain BCK1 (second series), active compounds read low 1.01 | locus YJL095W, strain BCK1, active compounds read low 0.994 and 0.971 | locus YJL115W, strain asf1, active compounds read low 1 | locus YJL129C, strain trk1, active compounds read low 0.952 | locus YJL134W, strain LCB3, active compounds read low 1.01 | locus YJL154C, strain vps35, active compounds read low 1 | locus YJL164C, strain tpk1, active compounds read low 1.01 | locus YJL166W, strain qcr8, active compounds read low 1.02 | locus YJL168C, strain set2, active compounds read low 1.02 | locus YJL187C, strain SWE1 (second series), active compounds read low 1.01 | locus YJL187C, strain SWE1, active compounds read low 0.999 | locus YJR043C, strain POL32, active compounds read low 1.02
